VP16 counter = Gal4-VP16 reporter inhibition counter-screen | 310,000 compounds, 3.5% hits | Potency, µM (highest dose often 53.6 µM), usual class: inhibitors | Drosophila S2 Gal4-VP16 UAS-luciferase, luminescence, 20 h;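 further: Gal4-VP16 expression switched on by copper sulfate through the metallothionein promoter; nearly all actives have a fitted effect of over 50% in size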
Six1-Eya2 blk = inhibitors of human Six1/Eya2 interaction | Q15475+O00167 | AlphaScreen GST-Six1/His-Eya2 binding, biochemical; active compounds read low | activity change, % (test concentration not listed) | 360,000 compounds, 0.56% hits | AID 651725; in the data active means activity change below about -65%; inconclusive means mostly about -30% to -63%
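AlphaScreen with GST-Six1 and His-Eya2 (5X mix: 250 nM and 500 nM), glutathione donor and nickel acceptor beads; buffer 50 mM Tris pH 8.0, 300 mM NaCl, 1 mM TCEP; 1 h at 37 C in the dark.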
CtBP-E1A blk = inhibitors of CtBP/E1A interaction; 340,000 compounds, 0.49% hits; AlphaScreen GST-E1A/His-CtBP binding, 1536-well; active compounds read low; activity change, % (no concentration beside the values); AID 651724; in the data active means activity change below about -65%; inconclusive means mostly about -30% to -63%
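AlphaScreen with 125 nM GST-E1A and 125 nM His-CtBP (5X stocks) in Tris pH 8.0, 300 mM NaCl, BSA, Tween 20, TCEP. Compounds preincubated 2 h at 37 deg C, then glutathione donor/nickel acceptor beads added for 1 h at 37 deg C in dark.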
RORg inh = ROR gamma (mouse) transcription inhibition. P51450. Drosophila S2 Gal4-RORgamma UAS-luciferase reporter, 20 h. Potency, µM (doses to about 53.6 µM), actives largely listed as inhibitors. 310,000 compounds, 5.4% hits. AID 2551; further: nearly all actives have a fitted effect of over 60% in size
Target sequence (P51450 whole entry, looked up, the tested form may be a part): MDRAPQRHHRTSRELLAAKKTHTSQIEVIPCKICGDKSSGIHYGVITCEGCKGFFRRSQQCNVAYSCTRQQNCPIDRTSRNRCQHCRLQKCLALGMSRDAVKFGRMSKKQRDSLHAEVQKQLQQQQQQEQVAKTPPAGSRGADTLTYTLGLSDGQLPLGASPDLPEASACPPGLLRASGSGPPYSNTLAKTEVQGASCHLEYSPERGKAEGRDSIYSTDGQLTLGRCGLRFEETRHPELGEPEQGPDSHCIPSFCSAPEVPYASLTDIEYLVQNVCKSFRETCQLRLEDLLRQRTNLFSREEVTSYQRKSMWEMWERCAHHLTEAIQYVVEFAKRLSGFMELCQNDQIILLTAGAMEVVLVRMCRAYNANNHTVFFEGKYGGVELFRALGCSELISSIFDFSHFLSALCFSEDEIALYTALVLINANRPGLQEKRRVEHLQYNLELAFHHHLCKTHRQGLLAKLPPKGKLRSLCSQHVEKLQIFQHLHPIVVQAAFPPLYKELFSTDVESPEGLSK
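Luminescence from a UAS-regulated Photinus luciferase reporter in stably transfected Drosophila Schneider cells is measured; decreased signal marks ROR gamma inhibition. Fusion expression is induced by 700 uM copper sulfate for 20 hr.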
PKM2 activator = PKM2 (human) enzyme activation; purified PKM2, Kinase-Glo ATP luminescence, activation; response scale: 0% is enzyme alone, no compound; 260,000 compounds, 0.34% hits; P14618; Potency, µM (series often up to 57.5 µM), most hits filed as activators; AID 1631; further: nearly all actives have a fitted effect of over 55% in size
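hPK-M2, >95% pure; 0.1 mM ADP / 0.5 mM PEP final; imidazole pH7.2 buffer w/ 7 mM MgCl2, 50 mM KCl; 1 h RT; Kinase-Glo lum. Intermediate enzyme activity for dual inhibitor/activator qHTS.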
Numbers stand for hits; ! = not active in a repeat. Rows were chosen to be rich in hits. Some 5.6% of all compounds tested hit in one or more screens of this group. Unless noted, the call rests on the fitted dose curve; in most records, active means well fitted curve in the direction sought with a large enough effect; inconclusive means small, poorly fitted or top-dose-only effect, or another doubt; inactive means no such curve, though single readings can be large; an effect the other way counts as inactive or inconclusive.

How did CCCCCCn1c(=O)c(C(=O)Nc2ncccc2C)c(O)c2ccccc21 do in these assays?
VP16 counter: 7.94µM; Six1-Eya2 blk: inactive; RORg inh: 14.1µM; PKM2 activator: inactive

Results for COc1ccc(OCc2n[nH]c(=S)n2Cc2ccco2)cc1 ?
VP16 counter: inconclusive; Six1-Eya2 blk: inactive; CtBP-E1A blk: inactive; RORg inh: 5.6µM; PKM2 activator: inactive

Results for O=C(Cl)/C=C/C(=O)Cl ?
VP16 counter: inactive; RORg inh: inactive

What do the screens show for `CC[C@]1(O)CC[C@H]2[C@@H]3CCC4=CCCC[C@@H]4[C@H]3CC[C@@]21C`?
VP16 counter: inactive; RORg inh: inactive

Results for COc1ccc(Cc2nccc3cc(OC)c(OC)cc23)cc1OC ?
VP16 counter: 28.2µM!; Six1-Eya2 blk: inactive; CtBP-E1A blk: inactive; RORg inh: inconclusive; PKM2 activator: inactive

What do the screens show for `CCOC(=O)C1(CCc2ccccc2)CCN(Cc2cccc3c2OCO3)CC1`?
VP16 counter: inactive; Six1-Eya2 blk: inactive; CtBP-E1A blk: inactive; RORg inh: inactive; PKM2 activator: 31.6µM

Results for COC(=O)C1=C(C(=O)OC)SC2(S1)C(C(=O)OC)=C(C(=O)OC)Sc1c2ssc1=O ?
Six1-Eya2 blk: -91; CtBP-E1A blk: inactive

Results for Clc1ccc(C(c2ccc(Cl)cc2)n2cc[n+](CC(OCc3ccc(Cl)cc3Cl)c3ccc(Cl)cc3Cl)c2)cc1 (configuration not stated) ?
VP16 counter: 11.2µM; Six1-Eya2 blk: inactive; CtBP-E1A blk: inactive; RORg inh: inconclusive

How did O=c1[nH]c(=O)n(-c2ccc(Cl)cc2)c(O)c1C=Nc1ccc(S(=O)(=O)Nc2nccs2)cc1 do in these assays?
VP16 counter: inactive; Six1-Eya2 blk: inactive; CtBP-E1A blk: inactive; RORg inh: inactive; PKM2 activator: inactive

What do the screens show for `COc1cccc(OC)c1CN1CCCC(C(=O)c2cccc(Cl)c2)C1` (configuration not stated)?
VP16 counter: inactive; Six1-Eya2 blk: inactive; CtBP-E1A blk: inactive; RORg inh: inactive; PKM2 activator: inactive

Results for CCCCCn1c(=O)c(C(=O)NCc2ccc(Cl)cc2)c(O)c2ccccc21 ?
VP16 counter: 12.6µM; Six1-Eya2 blk: inactive; CtBP-E1A blk: inactive; RORg inh: 10µM; PKM2 activator: inactive

Results for Cc1ccc(-n2sc3ccccc3c2=O)cc1 ?
VP16 counter: 1.6µM; Six1-Eya2 blk: inactive; CtBP-E1A blk: inactive; RORg inh: 5µM; PKM2 activator: inactive

Results for Nc1nc2c(s1)CCCCCCCCCC2 ?
VP16 counter: inactive; Six1-Eya2 blk: inactive; CtBP-E1A blk: inactive; RORg inh: 11.2µM; PKM2 activator: inactive

How did NC(N)=NCCCCCCCCCCN=C(N)N do in these assays?
VP16 counter: inactive; RORg inh: inactive

How did COC(=O)C(O)(c1ccc(N=Cc2ccccc2O)c(C)c1)C(F)(F)F (configuration not stated) do in these assays?
VP16 counter: inactive; Six1-Eya2 blk: inactive; CtBP-E1A blk: inactive; RORg inh: inactive; PKM2 activator: inactive

Results for CCNC(=O)CCSc1nc2cc(Cl)ccc2o1 ?
VP16 counter: inconclusive; Six1-Eya2 blk: inactive; CtBP-E1A blk: inactive; RORg inh: inactive; PKM2 activator: inactive

How did Cl/C=C\Cl do in these assays?
VP16 counter: inactive; RORg inh: inactive

What do the screens show for `c1cc(CN2CCCC3(CCNCC3)C2)ccn1`?
VP16 counter: inactive; RORg inh: inactive

Results for CNc1ccc2oc(C[C@H]3O[C@@]4(CC[C@H]3C)O[C@H]([C@H](C)C(=O)c3ccc[nH]3)[C@H](C)C[C@H]4C)nc2c1C(=O)O ?
VP16 counter: 1.26µM; Six1-Eya2 blk: inactive; CtBP-E1A blk: inactive; RORg inh: inactive; PKM2 activator: inactive

How did O=[N+]([O-])c1cc(O)c(O)c([N+](=O)[O-])c1 do in these assays?
VP16 counter: inactive; Six1-Eya2 blk: inactive; CtBP-E1A blk: inactive; RORg inh: 22.4µM

How did CC1(C)N(O)C2CCCCC2N1O (configuration not stated) do in these assays?
VP16 counter: inconclusive; Six1-Eya2 blk: inactive; CtBP-E1A blk: inactive; RORg inh: 15.8µM; PKM2 activator: inactive

Results for C[C@@H]1CC[C@H]2[C@H](C)[C@H]3CC[C@@]4(O)[C@@H]5CC(=O)[C@H]6CC(=O)CC[C@]6(C)[C@H]5C[C@H]4[C@@H]3CN2C1 ?
VP16 counter: inactive; RORg inh: inactive

How did O=C(N/N=C\C1C(=O)NC(=S)N(c2ccccc2)C1=O)c1ccc(O)cc1 (configuration not stated) do in these assays?
VP16 counter: 2.51µM; Six1-Eya2 blk: inconclusive; CtBP-E1A blk: inconclusive; RORg inh: 1.41µM; PKM2 activator: inactive

What do the screens show for `Cn1c(O)c(C2=NNC(c3ccc(Cl)cc3)C2)c(=O)n(C)c1=O` (configuration not stated)?
VP16 counter: 5.01µM; Six1-Eya2 blk: inactive; CtBP-E1A blk: inactive; RORg inh: 7.08µM; PKM2 activator: inactive

How did CCCCn1c(=O)c(C(=O)NCc2ccccc2Cl)c(O)c2ccccc21 do in these assays?
VP16 counter: inactive; Six1-Eya2 blk: inactive; RORg inh: 15.8µM; PKM2 activator: inactive

How did CC1=CC(c2ccccc2)NC(=S)N1 (configuration not stated) do in these assays?
VP16 counter: inconclusive; Six1-Eya2 blk: inactive; CtBP-E1A blk: inactive; RORg inh: 11.2µM; PKM2 activator: inactive

What do the screens show for `COc1cc(/C=C/[N+](=O)[O-])ccc1OC(=O)c1cccnc1`?
VP16 counter: 3.55µM; Six1-Eya2 blk: inactive; RORg inh: 6.31µM; PKM2 activator: inactive

Results for ClCc1ccccn1 ?
VP16 counter: inactive; RORg inh: inactive

How did Cc1ncc2n1-c1ccc(Cl)cc1C(c1ccccc1F)=NC2O (configuration not stated) do in these assays?
VP16 counter: inactive; RORg inh: inactive

Results for O=[N+]([O-])c1c(Cl)c(Cl)cc(Cl)c1Cl ?
VP16 counter: inactive; RORg inh: inactive

How did Clc1ccc(C(c2ccc(Cl)cc2)C(Cl)Cl)cc1 do in these assays?
VP16 counter: inactive; RORg inh: inactive

Results for CCOP(=S)(OCC)Oc1ncn(-c2ccccc2)n1 ?
VP16 counter: inconclusive; RORg inh: inactive

Results for CCCCc1ccc(C(=O)O)nc1 ?
VP16 counter: 8.91µM; Six1-Eya2 blk: -87.4; CtBP-E1A blk: -68.2; RORg inh: 7.08µM

Results for CCC(=Nc1ccc(OC)cc1OC)c1c(O)n(C2CCCCC2)c(=O)[nH]c1=O ?
VP16 counter: 6.31µM; Six1-Eya2 blk: inactive; CtBP-E1A blk: inactive; RORg inh: inconclusive; PKM2 activator: inactive

Results for Cc1cccc(-n2c(=S)[nH]c3ccccc3c2=O)n1 ?
VP16 counter: inconclusive; Six1-Eya2 blk: inactive; CtBP-E1A blk: inactive; RORg inh: 13µM; PKM2 activator: inactive

Results for COc1cc2c(cc1O)C(CCc1ccc(Cl)cc1)N(C)CC2 (configuration not stated) ?
VP16 counter: inactive; RORg inh: inactive; PKM2 activator: inactive

How did CC(C)(C)c1ccc(O)c(N=Cc2c(O)ccc3ccccc23)c1 do in these assays?
VP16 counter: 11µM; Six1-Eya2 blk: inactive; CtBP-E1A blk: inactive; RORg inh: 13µM; PKM2 activator: inactive

Compound activity as filed in PubChem.
